Data reported in PubChem BioAssay AID1159580 (chemical genetic matrix, 2015).
The campaign covered roughly 5,500 compounds. About 2,000 (36%) were called active. Inconclusive results (about 18%) are left out. Cut-off read from the data, not from the text of the source: active = normalized growth mostly below about 0.91 (no sharp cut-off); inconclusive = no clear call, values can overlap the other calls; inactive = mostly above about 0.92. The list shows a part of the results.

Experiment: chemical genetic growth profiling, strain panel (AID 1159580);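 note: tested at 20 µM; growth read once vehicle control cultures reached saturation at 30 °C; 1 = growth at the plate median or of vehicle wells; lower values mean less growth of the strain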
Settings: S. cerevisiae deletion strains, growth OD

Measured: normalized growth

Cc1ncc([N+](=O)[O-])n1CC(C)O (centres undefined)
inactive: locus YAL021C, strain ccr4, stronger effect = lower value 0.954 | locus YAL026C, strain drs2, stronger effect = lower value 0.956 | locus YAL030W, strain snc1, stronger effect = lower value 0.975 | locus YBL061C, strain skt5, stronger effect = lower value 0.974 | locus YBR009C, strain hhf1, stronger effect = lower value 0.982 | locus YBR023C, strain chs3, stronger effect = lower value 0.995 | locus YBR171W, strain sec66, stronger effect = lower value 0.976 | locus YBR231C, strain swc5, stronger effect = lower value 0.992 | locus YBR279W, strain paf1, stronger effect = lower value 0.995 | locus YCL011C, strain gbp2, stronger effect = lower value 0.968 | locus YCL016C, strain dcc1, stronger effect = lower value 0.975 | locus YCL061C, strain MRC1, stronger effect = lower value 0.924 | locus YCL069W, strain vba3, stronger effect = lower value 0.975 | locus YCR088W, strain abp1, stronger effect = lower value 0.986 | locus YDL005C, strain med2, stronger effect = lower value 0.976 | locus YDL040C, strain nat1, stronger effect = lower value 0.978 | locus YDR001C, strain nth1, stronger effect = lower value 0.95 | locus YDR069C, strain doa4, stronger effect = lower value 0.966 | locus YDR137W, strain rgp1, stronger effect = lower value 0.983 | locus YDR159W, strain sac3, stronger effect = lower value 0.972 | locus YDR195W, strain ref2 0.989 | locus YDR297W, strain sur2, stronger effect = lower value 0.982 | locus YDR334W, strain swr1, stronger effect = lower value 0.957 | locus YDR335W, strain msn5, stronger effect = lower value 0.982 | locus YDR392W, strain spt3, stronger effect = lower value 0.922 | locus YEL003W, strain gim4, stronger effect = lower value 0.977 | locus YEL037C, strain rad23, stronger effect = lower value 0.983 | locus YEL061C, strain CIN8 (second series), stronger effect = lower value 0.964 | locus YER015W, strain faa2, stronger effect = lower value 0.988 | locus YER016W, strain bim1, stronger effect = lower value 0.983 | locus YER111C, strain swi4, stronger effect = lower value 0.978 | locus YER155C, strain BEM2 (second series), stronger effect = lower value 0.994 | locus YFR010W, strain ubp6, stronger effect = lower value 0.969 | locus YGL167C, strain pmr1, stronger effect = lower value 0.981 | locus YGL173C, strain kem1, stronger effect = lower value 0.966 | locus YGL227W, strain vid30, stronger effect = lower value 0.985 | locus YGL240W, strain doc1, stronger effect = lower value 0.995 | locus YGL253W, strain hxk2, stronger effect = lower value 0.981 | locus YHR013C, strain ard1, stronger effect = lower value 0.948 | locus YHR027C, strain rpn1, stronger effect = lower value 0.987 | locus YHR030C, strain SLT2, stronger effect = lower value 0.976 | locus YHR079C, strain IRE1, stronger effect = lower value 0.979 | locus YHR142W, strain chs7, stronger effect = lower value 0.99 | locus YJL092W, strain hpr5, stronger effect = lower value 0.961 | locus YJL095W, strain BCK1 (second series), stronger effect = lower value 0.984 | locus YJL095W, strain BCK1, stronger effect = lower value 0.991 | locus YJL115W, strain asf1, stronger effect = lower value 0.982 | locus YJL129C, strain trk1, stronger effect = lower value 0.966 | locus YJL154C, strain vps35, stronger effect = lower value 0.979 | locus YJL164C, strain tpk1, stronger effect = lower value 0.966 | locus YJL166W, strain qcr8, stronger effect = lower value 0.996 | locus YJR066W, strain TOR1, stronger effect = lower value 0.883 | locus YKL160W, strain elf1, stronger effect = lower value 1 | locus YKR026C, strain gcn3, stronger effect = lower value 0.984 | locus YKR091W, strain srl3, stronger effect = lower value 0.983 | locus YLL001W, strain dnm1, stronger effect = lower value 0.988 | locus YLL026W, stronger effect = lower value 0.988 | locus YLL041C, strain sdh2, stronger effect = lower value 0.982 | locus YLR027C, strain aat2, stronger effect = lower value 0.994 | locus YLR113W, strain HOG1, stronger effect = lower value 1.01 | locus YLR221C, strain rsa3, stronger effect = lower value 0.958 | locus YLR258W, strain gsy2, stronger effect = lower value 0.974 | locus YLR262C, strain YPT6 (second series), stronger effect = lower value 0.981 | locus YLR320W, strain mms22, stronger effect = lower value 0.96 | locus YLR342W, strain FKS1, stronger effect = lower value 0.987 | locus YLR357W, strain rsc2, stronger effect = lower value 0.959 | locus YLR370C, strain arc18, stronger effect = lower value 0.992 | locus YLR384C, strain iki3, stronger effect = lower value 0.998 | locus YML120C, strain ndi1, stronger effect = lower value 0.967 | locus YMR058W, strain fet3, stronger effect = lower value 0.971 | locus YMR125W, strain sto1, stronger effect = lower value 0.945 | locus YMR129W, stronger effect = lower value 0.965 | locus YMR205C, strain PFK2, stronger effect = lower value 0.979 | locus YMR231W, strain pep5, stronger effect = lower value 0.972 | locus YNL071W, strain lat1, stronger effect = lower value 0.979 | locus YNL183C, strain NPR1, stronger effect = lower value 0.891 | locus YNL209W, strain ssb2, stronger effect = lower value 0.987 | locus YNL248C, strain rpa49, stronger effect = lower value 0.946 | locus YNL322C, strain KRE1 (second series), stronger effect = lower value 0.974 | locus YNR049C, strain mso1, stronger effect = lower value 0.978 | locus YOR001W, strain rrp6, stronger effect = lower value 0.994 | locus YOR070C, strain gyp1, stronger effect = lower value 0.985 | locus YOR080W, strain dia2, stronger effect = lower value 0.981 | locus YOR083W, strain WHI5, stronger effect = lower value 0.997 | locus YOR106W, strain vam3, stronger effect = lower value 0.978 | locus YOR231W, strain MKK1, stronger effect = lower value 0.991 | locus YOR265W, strain rbl2, stronger effect = lower value 0.99 | locus YOR270C, strain vph1, stronger effect = lower value 0.97 | locus YOR290C, strain snf2, stronger effect = lower value 0.939 | locus YPL051W, strain arl3, stronger effect = lower value 1 | locus YPL078C, strain atp4, stronger effect = lower value 0.997 | locus YPL106C, strain sse1, stronger effect = lower value 0.931 | locus YPL240C, strain hsp82, stronger effect = lower value 0.98 | locus YPL256C, strain CLN2, stronger effect = lower value 0.965
